PubChem BioAssay AID2017 (National Center for Advancing Translational Sciences (NCATS), 2009)
Results filed as inconclusive are left out. Calls of active or inactive are those of the source. The call rests on the fitted dose curve; in most records, active means well fitted curve in the direction sought with a large enough effect; inconclusive means small, poorly fitted or top-dose-only effect, or another doubt; inactive means no such curve, though single readings can be large or run the other way.

The compounds below were run on 4-diphosphocytidyl-2-C-methyl-D-erythritol kinase IspE (bacterial, species not stated) (assay: Confirmatory Assay for Inhibitors of Human Galactokinase (GALK): CDP-Me assay counterscreen). Conditions: ATP depletion, Kinase-Glo luminescence; series mostly up to 115 µM.
Summary of the method: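 CMK (0.25 ug/mL) with 15 uM ATP and 30 uM CDP-ME in 20 mM HEPES pH8.0, 5 mM MgCl2, 40 mM KCl, 1 mM DTT, 0.01% BSA; 1 h room temperature. Residual ATP read by Kinase-Glo Plus luminescence.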

| SMILES | outcome |
| --- | --- |
| O=C1C=C(N(CCO)Cc2ccccc2)c2ccccc2C1=O | inactive |
| CCS(=O)(=O)C1=NN2C(=N)/C(=C\c3ccc(OS(=O)(=O)c4ccccc4)cc3)C(=O)N=C2S1 | inactive |
| O=c1[nH]c(/C=C/c2ccc([N+](=O)[O-])cc2)c([N+](=O)[O-])c(=O)[nH]1 | inactive |
| O=S(=O)(NCc1cccs1)c1ccc(Br)s1 | inactive |
| Cc1nc(NS(=O)(=O)c2ccc(Cl)s2)c2c3c(sc2n1)CCCC3 | inactive |
| N#C/C(=C\c1coc2ccc(O)cc2c1=O)C(=O)Nc1nc2ccccc2s1 | inactive |
| O=C(NCCc1ccccc1)c1ccc2c(=O)[nH]c3c(C(=O)NCC4CCCO4)sc(=S)n3c2c1 (stereo unspecified) | inactive |
| COC(=O)c1ccc(CSc2ccc3nnc(-c4ccccn4)n3n2)o1 | inactive |
| Cc1snc(S(=O)(=O)/C(C#N)=N/Nc2cccc(C(F)(F)F)c2)c1C#N | inactive |
| CS(=O)(=O)c1ccc2c(c1)sc1nc(=O)c(/C=C3/C=CC(=O)C(O)=C3)c(N)n12 | inactive |
| C[C@H](NC(=O)C1CCC(CNC(=O)[C@@H]2CCCN2C(=O)OC(C)(C)C)CC1)C(=O)O (stereo partly specified) | inactive |
